Compound activity as filed in PubChem BioAssay.
Pf growth 48h = Primary qHTS for delayed death inhibitors of the malarial parasite plastid, 48 hour incubation; P. falciparum luciferase growth in erythrocytes, 48 h; Potency, µM (top dose mostly 28.7 µM), for inactives: at the highest dose activity change, negative = inhibition, usual class: inhibitors; hit rate 5.9% among 310,000; AID 504832, 2011; further: potency means the concentration at half of the fitted maximal effect; on the % scale 0 is the no-effect control and ±100 the full control effect
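Here the parasites carry a stable luciferase gene and grow inside erythrocytes in Albumax-based RPMI medium with compound for one erythrocytic cycle. Activity is scored as loss of luminescent signal.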
AMA1-RON2 inh = qHTS for Inhibitors of AMA1-RON; Towards Development of Antimalarial Drug Lead: Primary Screen; Potency, µM (series often up to 58.2 µM), for the others: at the top dose activity change, negative = inhibition, usual class: inhibitors; hit rate 0.2% among 360,000; Plasmodium falciparum AMA1 (3D7) - RON2 peptide interaction; AlphaScreen AMA1-biotinylated RON2 peptide binding;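 further: potency means the concentration at half of the fitted maximal effect; 0% = vehicle wells and -100% = peptide control; nearly all actives have a fitted effect of over 45% in size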
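AMA1 (3D7) with his tag at 25 nM final met compounds first, then biotinylated RON2 peptide at 25 nM; detection used donor plus acceptor beads, 10 µg/mL apiece, read by AlphaScreen after 30 min at room temperature.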
HCV inh = qHTS Assay for Inhibitors of Hepatitis C Virus (HCV) | Huh7.5.1 HCVcc-Cre infection, luciferase reporter, 44 h | Potency, µM (highest dose often 41.8 µM), without a hit: at the top dose activity change, negative = inhibition, hits mostly inhibitors | hit rate 3.4% among 340,000 | AID 651820, 2012; further: potency means the concentration at half of the fitted maximal effect; on the % scale 0 is the no-effect control and ±100 the full control effect
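Cells seeded at 1,000/well and cultured 4 h, then compounds added followed by HCVcc-Cre virus (~0.5 moi). After 44 h further culture, luciferase substrate was added, plates held 15 min at room temperature, and luminescence read for 15 sec.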
Cycloheximide cs = Cycloheximide Counterscreen for Small Molecule Inhibitors of Shiga Toxin; cell reporter, cycloheximide protein synthesis inhibition counterscreen; max response, %; hit rate 12% among 300,000; in the data active means max response mostly above about 13%, no sharp cut-off; inactive means mostly below about 14%; further: read at 38.3 µM for the half of the compounds with a filed dose; 0% is about no effect
Pf growth 96h = Primary qHTS for delayed death inhibitors of the malarial parasite plastid, 96 hour incubation; AID 504834, 2011; P. falciparum luciferase reporter growth, 96 h; Potency, µM (top dose mostly 28.7 µM), for the others: at the top dose activity change, negative = inhibition, most hits filed as inhibitors; hit rate 6.9% among 320,000; further: potency means the concentration at half of the fitted maximal effect; on the % scale 0 is the no-effect control and ±100 the full control effect
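Compounds incubated with erythrocytes infected by luciferase-expressing P. falciparum (2% hematocrit, 0.05% parasitemia final) for 96 hours, 37 C in 5% CO2. Growth inhibition scored as decreased luciferase luminescence.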
Shiga toxin inh = A qHTS for Small Molecule Inhibitors of Shiga Toxin | Vero cells, Shiga toxin protein synthesis inhibition reporter | hit rate 9.2% among 290,000 | inhibition, % at 38.7 µM; in the data active means inhibition mostly above about 28%, no sharp cut-off; inactive means mostly below about 43%; further: 0% is about no effect
* hit, by the source's call; ? = inconclusive; / = not tested or not shown; [ ] = another dose, or the depositor's remark. Rows were chosen to be rich in hits. Some 21% of all compounds tested hit in one or more screens of this group. Unless noted, the call rests on the fitted dose curve; in most records, active means well fitted curve in the direction sought with a large enough effect; inconclusive means small, poorly fitted or top-dose-only effect, or another doubt; inactive means no such curve, though single readings can be large; an effect the other way counts as inactive or inconclusive.

SMILES	Pf growth 48h	AMA1-RON2 inh	HCV inh	Cycloheximide cs	Pf growth 96h	Shiga toxin inh
COc1ccc(OCc2cc(C(=O)N(C)Cc3nnc(C)o3)no2)c(Cl)c1	119%	0%	5%	29*	2%	111*
Cc1cc(C)c2[nH]c(O)c(N=NC(=S)NCC3CCCO3)c2c1 (configuration not stated)	?	53%	-6%	-4	?	-6
COc1ccc2oc(C(=O)N3CCN(C(c4ccccc4)c4ccccc4)CC3)c(C)c2c1	3.7µM*	?	?	/	4.7µM*	/
Cc1ccc[n+](CC(=O)Nc2cc(C(F)(F)F)ccc2N2CCOCC2)c1	2.1µM*	3%	2%	-1	?	-4
C(=N\NC1=NCCN1)/c1ccncc1	-11%	-12%	7%	4	?	-3
O=C(/C=C/c1ccccc1)N(Cc1cccc(Cl)c1)C1CCS(=O)(=O)C1 (configuration not stated)	6.6µM*	-11%	19%	-1	4.1µM*	-13
CC(=O)N1CCN(c2cc3c(cc2F)c(=O)c(C(=O)O)cn3C2CC2)CC1	?	7%	15%	-2	-89%[5.75 µM]	-4
C[C@@H](NC(=O)c1nc[nH]c1C(=O)NCc1ccccc1)c1ccccc1	-5%	105%	12%	/	?	/
COc1ccc(Cl)cc1NC(=O)CN(C)C1CCS(=O)(=O)C1 (configuration not stated)	?	3%	?	/	?	/
CC(=O)Nc1ccc(/C=C/c2nc3ccccc3[nH]c2=O)cc1	36%	4%	-17%	9	13%	59
COc1ccc(C(=O)NNC(=O)CCCCC(=O)NNC(=O)c2ccc(OC)cc2)cc1	38%	23%	7%	1	?	2
CC(C)[C@H](NC(=O)[C@@H]1CSC2c3ccccc3C(=O)N21)C(=O)NCc1ccncc1 (some centres not stated)	14%	-5%	6%	-2	31%	-2
Nc1c(C(=O)N/N=C/c2ccccc2)cnn1-c1ccccc1	151%	-7%	-19%	45*	218%	96*
O=C(Nc1cccc(O)c1)c1ccccc1	49%	-7%	-11%	20*	-13%	38*
COc1ccc(C2NCCc3c2[nH]c2ccccc32)cc1CN1CCc2cc(OC)c(OC)cc2C1C (configuration not stated)	1.7µM*	-7%	11µM*	-2	?	-14
C=CCn1c(=O)c2ccccc2n2c(SC(C)C(=O)Nc3nc(-c4ccccc4)cs3)nnc12 (configuration not stated)	10µM*	-15%	?	-5	?	10
O=C(Nc1ccncc1)c1ccc(Cl)cc1	?	-4%	3%	5	?	3
CN(C)CCCN(C(=O)c1ccc(S(=O)(=O)N2CCc3ccccc3C2)cc1)c1nc2ccc(F)cc2s1	13µM*	?	?	-7	?	-16
CC(C)CCn1nnnc1C(c1ccc(N(C)C)cc1)N1CCN(C(=O)c2ccco2)CC1 (configuration not stated)	?	-14%	13%	-1	10µM*	1
Cc1cccc(NC(=O)c2cccs2)n1	159%	6%	21%	38*	-10%	78*
Cc1cccc(-c2cc(C(=O)Nc3sc(C)c(C)c3C(N)=O)c3ccccc3n2)c1	34%	4%	-24%	-1	?	3
CCc1nnc(NC(=O)CSc2nc3ccc(OC)cc3[nH]2)s1	23%	-10%	8%	-1	2%	5
O=S(=O)(NC1CCCC1)c1cc(F)ccc1F	?	0%	11%	6	?	-15
Cc1cc(NC(=O)COC(=O)[C@@H]2CCCN2C(=O)c2cccs2)no1	/	0%	11%	/	/	/
Cc1ccc(CC(=O)Nc2ccncc2)cc1	40%	5%	13µM*	13	?	6
COc1ccc(CCN(C)Cc2ccc(OC)c(OCc3ccccc3)c2)cc1OC	?	-13%	-25%	-1	10µM*	-20
